Out of some 400,000 compounds screened, about 13,000 (3.2%) were called active. Not shown: some 18% with an inconclusive outcome. The full list was thinned out, with actives kept by preference. A number with no mark means an inactive call. Calls follow the shape of the dose curve; as a rule, active = well fitted cell-killing curve with a large enough effect; inconclusive = small, poorly fitted or top-dose-only effect, or effect the other way; inactive = flat fitted curve, though single readings scatter.
% is scaled to controls: 0 for no effect and ±100 for the full control effect; potency is read from the fitted curve at half-maximal effect.

The assay can be described thus: qHTS assay for MDR1-selective chemotherapeutics: Primary screen using the drug-selected MDR subline cells KB-V1. Also: nearly all actives have a fitted effect of over 60% in size. The conditions noted are these: KB-V1 MDR cells viability, CellTiter-Glo, 72 h; series mostly up to 46.1 µM; activity change, negative = cytotoxicity: at the top concentration. From the text:
A prime difficulty in effectively treating cancer is the development of cellular resistance to multiple structurally unrelated anticancer drugs, a phenomenon known as multidrug resistance (MDR). […] Numerous strategies to overcome P-gp-mediated MDR have been explored, including the design of drugs that evade recognition and efflux, and development of inhibitors to block efflux and restore drug accumulation. […] An alternative approach is to exploit resistance by identifying drugs that target MDR cells over the non-resistant parental cells from which they were selected. […] The development of MDR1-selective agents represents a new strategy for resolving multidrug resistance, as it remains a long-standing clinical challenge for cancer chemotherapy.
Our goal is to identify compounds that selectively kill P-gp-expressing MDR cells. We will identify MDR1-selective compounds by comparing toxicity of compounds in the screening library against parental, drug-naive (KB-3-1) adenocarcinoma cells as well as their drug-selected MDR sub-line (KB-V1). The differential toxicity of compounds against these two cell lines will be used to identify MDR1-selective compounds, whose cytotoxicity is potentiated, rather than diminished, by P-gp expression. This assay will be utilized to conduct a quantitative high-throughput screen (qHTS) in collaboration with the NIH Chemical Genomics Center to identify selective agents, and probe hits arising from the screen will be validated using secondary assays and characterized through a well-established follow-up research program. This screen was run against the entire NCGC library collection of about 400,000 compounds.
NIH Molecular Libraries Probe Production Network [MLPCN]
NIH Chemical Genomics Center [NCGC]
PI: Michael Gottesman, National Cancer Institute, NIH
Briefly, 5 microL of media containing either KB-V1 cells (columns 1-2, 4-48) are dispensed into Greiner white, treated solid-bottom 1536-well assay plates (media-only control is added to column 3). Compounds are then transferred via Kalypsys pin tool equipped with 1536-pin array (10 nL slotted pins, V&P Scientific, San Diego, CA). Following addition of compound, the plates are incubated at 37 degrees C for 72 hours. CellTiter-Glo (2.5 µL/well) is then added, and the plates are read in a ViewLux reader (Perkin-Elmer, clear luminescence filter, 1 second exposure, 1x binning) following a 10 minute incubation. All cells are dispensed in DMEM phenol-red free media containing 10% FBS.
Library plates were screened starting from the lowest and proceeding to the highest concentration. Vehicle-only plates, with DMSO being pin-transferred to columns 5-48, will be inserted uniformly at the beginning and the end of each library in order to monitor and record any shifts in the background, which can be affected by reagent dispensers or loss in enzyme activity over time. Screening data will be corrected, normalized, and concentration-effect relationships will be derived by using publicly-available NCGC, NCATS curve fitting algorithms (http://ncgc.nih.gov/pub/openhts).
(Quantitative high-throughput screening tests each substance at several concentrations.)
With `Brc1cccc[n+]1Cc1cccc(C[n+]2ccccc2Br)c1`, the “activity change, negative = cytotoxicity” value is 1.12%.

Turning to `COc1ccc(N2CCN(S(=O)(=O)c3ccc(-c4coc(C)n4)cc3)CC2)cc1`, the “activity change, negative = cytotoxicity” value was 0%.

For `O=C(Nc1ccc2c(c1)CCC2)c1cccc(S(=O)(=O)Nc2ccccc2Cl)c1`, the Potency was 20.6 µM (active).

In the case of `CC(=O)NC1=NN(C(C)=O)C(C)(c2ccc(C)cc2)S1` (stereo not given), the “activity change, negative = cytotoxicity” value is -0.422%.

On to `CC1(C)CC(=O)C=C(c2ccc(COC(=O)c3cc(F)cc(F)c3)cc2)C1=O`, for which the “activity change, negative = cytotoxicity” value was -6.38%.

Take `CC(=O)Nc1cccc(-c2cc3nc(NCc4cccnc4)n(C)c(=O)c3s2)c1`: the “activity change, negative = cytotoxicity” value was 2.7%.

Take `C[C@@H]1CN([C@@H](C)CO)C(=O)c2cc(NS(C)(=O)=O)ccc2O[C@@H](C)CCCCO[C@H]1CN(C)C(=O)Nc1ccc2c(c1)OCO2`: the “activity change, negative = cytotoxicity” value was 15.5%.

Regarding `O=C(NCc1cccc(C(F)(F)F)c1)c1ccc2sc(COCCO)nc2c1`, the “activity change, negative = cytotoxicity” value was 2.2%.

Regarding `CCN(c1ccccc1)S(=O)(=O)c1ccc(C(=O)Nc2ccccc2OC)cc1`, the “activity change, negative = cytotoxicity” value is -9.91%.

Turning to `Cc1cccc(C(=O)NCC(=O)OCC(=O)N2CC3(C)CC2CC(C)(C)C3)c1` (stereo not given), the “activity change, negative = cytotoxicity” value is -5.3%.

Turning to `Cc1cc(OCCCN2CCN(Cc3ccccc3)CC2)ccc1[N+](=O)[O-]`, the “activity change, negative = cytotoxicity” value is -9.82%.

As to `Cc1cccc(CSc2nnc(Cn3c(=O)sc4ccccc43)n2C)c1`, the “activity change, negative = cytotoxicity” value is -15.3%.

Consider `COc1ccc(CNC(=O)c2ccc(-c3cccnc3)c3ccoc23)cc1OC`, for which the Potency was 18.4 µM (active).

With `Cc1nnc(C)n1-c1ccc(C(=O)Nc2cccc(Br)c2)cc1`, the “activity change, negative = cytotoxicity” value was 7.83%.

With `COC(=O)C[C@@H]1C=C[C@@H](NC(=O)c2ccc3c(c2)OCO3)[C@@H](CO)O1`, the “activity change, negative = cytotoxicity” value is 2.17%.

In the case of `COc1ccc2c(CN3CCN(S(=O)(=O)c4cccs4)CC3)cc(=O)oc2c1`, the Potency is 13 µM (active).

Turning to `CN1C(=O)C(CC(N)=O)N(NC(=O)c2ccc(Cl)cc2)C1=S` (stereo not given), the “activity change, negative = cytotoxicity” value was 1.63%.

As for `O=C(CC1CCCCC1)NCc1ccccc1`, the “activity change, negative = cytotoxicity” value was -3.84%.

With `CCN(CC(=O)Nc1ccc2c(c1)OCCO2)Cc1cc(=O)oc2cc(C)c(C)cc12`, the Potency was 5.17 µM (active).

On to `CC(C)c1ccc(NC(=O)c2ccc(Cn3nc(N4CCN(c5ccccc5)CC4)ccc3=O)o2)cc1`, for which the “activity change, negative = cytotoxicity” value is -11.2%.

As to `CC(=O)c1ccccc1NC(=O)C1CC(=O)N(c2ccc3c(c2)OCCO3)C1` (stereo not given), the Potency was 16.4 µM (active).

Turning to `CC(C)Oc1cc(F)ccc1-c1cc(C(=O)Nc2cccc(Cl)c2)[nH]n1`, the “activity change, negative = cytotoxicity” value is 0%.

`Cc1c(C(=O)Nc2ccccn2)oc2ccc(Br)cc12`: the Potency was 11.6 µM (active).

For `O=C(Nc1ncc2c(n1)-c1ccccc1OC2)c1ccc(Cl)cc1`, the “activity change, negative = cytotoxicity” value was -0.505%.

`CCn1c(SCC(=O)Nc2ccccc2F)nc2c(c1=O)SC(C)C2` (stereo not given): the “activity change, negative = cytotoxicity” value is -3.18%.

For the molecule `CN1CCN(C2Cc3ccc(Cl)cc3Sc3ccc(F)cc32)CC1` (stereo not given), the Potency was 16.4 µM (active).

Take `COc1cccc(C(=O)Nc2nnc(S(=O)(=O)N(C)c3ccccc3)s2)c1`: the “activity change, negative = cytotoxicity” value was 17.8%.

In the case of `CCCCC(=O)N/N=C(\C)CC(=O)Nc1cc(Cl)ccc1OC`, the “activity change, negative = cytotoxicity” value is 15.9%.

On to `COc1ccc(Br)cc1C1CC(=O)Nc2c1c(C)nn2-c1nc(C)cc(C)n1` (stereo not given), for which the “activity change, negative = cytotoxicity” value was 3.24%.

As for `COc1cccc(C(=O)Nc2ccc(N3CCCC3)cc2)c1`, the Potency is 5.8 µM (active).

Turning to `O=C(COc1ccccc1Cl)N1N=C(c2cccs2)CC1c1ccco1` (stereo not given), the “activity change, negative = cytotoxicity” value is -25.9%.

As for `CCNC(=O)C1(C)CCCN(C(=O)c2c(C)noc2C)C1` (stereo not given), the “activity change, negative = cytotoxicity” value was -1.18%.

Regarding `O=C(NCC(c1cccs1)N1CCOCC1)c1cc(-c2ccccn2)nc2ccccc12` (stereo not given), the “activity change, negative = cytotoxicity” value was -21.1%.

As to `CS(=O)(=O)Nc1ccc(C2=NN(S(C)(=O)=O)C(c3cccs3)C2)cc1` (stereo not given), the “activity change, negative = cytotoxicity” value was -6.25%.

As for `Cc1nn(-c2ccccc2)c(C)c1NC(=O)COC(=O)c1cc(Cl)ccc1O`, the “activity change, negative = cytotoxicity” value was -4.72%.

Regarding `COc1cccc(OC)c1C(=O)N1CCN(Cc2ccccc2F)CC1`, the “activity change, negative = cytotoxicity” value was 2.02%.

As to `CC(C)(C)S(=O)N1Cc2cc(C(=O)NCCCN3CCOCC3)nc(-c3cccc(-c4cc5ccccc5o4)c3)c2[C@H]1CCO` (stereo not given in full), the “activity change, negative = cytotoxicity” value is -18.9%.

`Cn1c(=O)n(CCc2ccccc2)c(=O)c2c1nc1n2CCCN1c1ccccc1`: the “activity change, negative = cytotoxicity” value was 8.2%.

Take `Cc1ccc(CC2CC(=O)N(c3cc(C)ccc3C)C2=O)cc1` (stereo not given): the “activity change, negative = cytotoxicity” value was -2.95%.

As to `Nc1cc(=O)c2[nH]cnc2[nH]1`, the “activity change, negative = cytotoxicity” value was 11.3%.

Regarding `Cc1ccc(NC(=O)Cn2sc3ccccc3c2=O)cc1`, the “activity change, negative = cytotoxicity” value was -4.65%.

In the case of `Cc1cc([N+](=O)[O-])ccc1NCc1cccc([N+](=O)[O-])c1`, the “activity change, negative = cytotoxicity” value is -4.27%.

As to `Cc1cc2nn(-c3ccc(Cl)cc3)nc2cc1NC(=O)C(C)C`, the “activity change, negative = cytotoxicity” value was 9.32%.

On to `COc1ccc(-n2c(SCC(N)=O)nc3c(oc4ccccc43)c2=O)cc1`, for which the “activity change, negative = cytotoxicity” value was 0%.

For `CCC(=O)N1CCc2cc(Br)cc(S(=O)(=O)CCC(=O)NCc3ccccc3OC)c21`, the “activity change, negative = cytotoxicity” value is 24.4%.

Turning to `CCCCN1C(=O)C(CC(=O)NCc2cccs2)CC(C(=O)N2CCOCC2)=C1C` (stereo not given), the “activity change, negative = cytotoxicity” value was 21.1%.

Take `O=C(Nc1cccc2c1CCCC2)C1CCN(C(=O)NC2CCCCC2)CC1`: the Potency was 13 µM (active).

In the case of `COc1ccc(C)cc1S(=O)(=O)N1CCN(S(=O)(=O)c2cc(C(=O)O)ccc2C)CC1`, the “activity change, negative = cytotoxicity” value is -2.45%.

As to `O=C(COc1cc(Cl)c(Cl)cc1Cl)NC(=O)NC1CCCC1`, the “activity change, negative = cytotoxicity” value is -5.05%.

As to `Cc1cc(NC(=O)CSc2nnc(-c3ccco3)n2N)no1`, the “activity change, negative = cytotoxicity” value was -12.3%.

The values above are taken from PubChem BioAssay AID1347076 (National Center for Advancing Translational Sciences (NCATS), 2019).
